Results: PubChem BioAssay AID463173 (ICCB-Longwood Screening Facility, Harvard Medical School, 2010)
Among all 52,000 compounds or so, about 4,300 (8.3%) were called active. Rule as the data show it: active = survival mostly below about 52% (no sharp cut-off); inactive = mostly above about 56%. The list comes from a sample in which actives are over-represented; it also holds similar structures and randomly drawn compounds.

Each molecule was assayed on DeltatarO mutant (assay: growth inhibition of S. aureus wild type versus tarO mutant, primary screen, teichoic acid synthesis inhibitors, RN4220, OD600 (AID 463173)). Details: OD600, 18 h, active compounds read low, screened at 18.75 µg/mL (by protocol).

| Compound | survival |
| --- | --- |
| Cc1nn2c(=O)cc(COC(=O)c3cccs3)nc2s1 | 89% (inactive) |
| CC(=O)c1nnn(-c2ccc(C)cc2Cl)c1C | 65% (inactive) |
| CN1CCN(C(CNC(=O)C(=O)Nc2ccccc2)c2ccc3c(c2)OCO3)CC1 (stereo not drawn) | 67% (inactive) |
| CCCSc1nc2sc3c(c2c(=O)n1-c1ccc(C)cc1)CCCC3 | 8% (active) |
| Cc1ccccc1C(=O)N(Cc1nc(-c2ccc(Cl)cc2)no1)C(C)C | 78% (inactive) |
| Cc1ccc(C)c(N(C)C(=O)CCNC(=O)Cn2cnc3ccccc3c2=O)c1 | 69% (inactive) |
| O=C(Nc1ccc(Br)cc1)C1CCCN1S(=O)(=O)c1ccc(F)cc1 (stereo not drawn) | 66% (inactive) |
| CCN(CC)C(NC(=O)c1ccccc1)C(=O)c1ccccc1 (stereo not drawn) | 85% (inactive) |
| CCCCN(CC)Cc1ccc(CNS(=O)(=O)c2cc3c(cc2Cl)NC(=O)CO3)o1 | 0% (active) |
| CC(=O)Nc1nonc1-c1nnc(SCc2ccc(C)cc2)n1C | 48% (inactive) |
| COc1cccc(CNC(=O)c2cc(S(=O)(=O)N3CCCCC3)cn2C)c1 | 0% (active) |
| CCCCN(CCCC)CCNC(=O)c1cn(CC)c2ccc(S(=O)(=O)N(C)C3CCCCC3)cc2c1=O | 144% (inactive) |
| CCC(Cn1nnc2ccccc2c1=O)NC(=O)Nc1cccc(C)c1C (stereo not drawn) | 55% (inactive) |
| CNC(=O)Cn1nc(-c2ccc(Cl)cc2)c2ccccc2c1=O | 52% (inactive) |
| Cc1nc(N2CCOCC2)c2c(C(=O)N3CCN(c4cccc(C(F)(F)F)c4)CC3)c(C)oc2n1 | 105% (inactive) |
| Cc1cccc(NC(=O)c2sc3nc(N4CCOCC4)c4c(c3c2N)CC(C)(C)OC4)c1 | 91% (inactive) |
| COCCn1ccc2c(OCC(=O)Nc3ccccc3F)cccc2c1=O | 25% (active) |
| CC(C)(C)c1nn(-c2ccccc2)c2[nH]c(=O)c(CNc3ccc4c(c3)OCO4)cc12 | 86% (inactive) |
| COc1ccc(-c2nc3scc(CCNS(=O)(=O)c4c(C)cc(C)cc4C)n3n2)cc1OC | 85% (inactive) |
| CCC(=O)N1CCc2cc(Br)cc(S(=O)(=O)NCCc3ccccc3Cl)c21 | 39% (active) |

| Compound | survival |
| --- | --- |
| CCc1ccc(NS(=O)(=O)c2ccc3[nH]cc(C(=O)NCCc4ccccc4)c(=O)c3c2)cc1 | 87% (inactive) |
| COc1ccccc1-c1cc2nc(C)c(CCC(=O)NCCc3cccc(C)c3)c(C)n2n1 | 55% (inactive) |
| CCCNC(=O)c1ccc2c(c1)sc1nc(-c3ccc(C)cc3)cn12 | 89% (inactive) |
| CCc1ccc(-c2cn3c(n2)sc2cc(C(=O)NCCC4=CCCCC4)ccc23)cc1 | 70% (inactive) |
| Cc1cccc(C)c1NC(=O)CCC(=O)O | 76% (inactive) |
| O=C(CCC1N=C2c3ccccc3N=C(SCc3ccc(Cl)cc3)N2C1=O)N1CCN(c2ccccc2)CC1 (stereo not drawn) | 91% (inactive) |
| CC(C)NC(=O)CCSc1nc(-c2ccc3c(c2)OCO3)cc(C(F)(F)F)n1 | 57% (inactive) |
| Cc1nc2nc(SCC(=O)NC3CCC(C)CC3)nn2c(C)c1Cc1ccccc1Cl (stereo not drawn) | 83% (inactive) |
| CCc1cccc(NC(=O)CSc2nc3ccccc3nc2N2CCCCC2)c1 | -6% (active) |
| COc1ccc(Nc2cc(C)c3ccccc3n2)cc1 | 96% (inactive) |
| COC(=O)c1ccc(NC(=O)CN(Cc2ccccc2)S(=O)(=O)c2ccc(C)cc2)cc1 | 42% (active) |
| O=c1c2c3c(sc2nnn1CCCCOc1ccc(Cl)cc1)CCCC3 | 108% (inactive) |
| O=C1C2C3C=CC(C3)C2C(=O)N1c1ccc(Cl)cc1 (stereo not drawn) | 70% (inactive) |
| O=C(CCn1cnnn1)Nc1ccc(F)cc1 | 72% (inactive) |
| CC(C)(C)c1ccc(S(=O)(=O)c2cnc(SCC(=O)Nc3ccc4c(c3)OCCO4)[nH]c2=O)cc1 | 120% (inactive) |
| O=C(Cc1ccc(Cl)cc1)NCCN1CCOCC1 | 91% (inactive) |
| Cc1ccc(CN(Cc2ccco2)C(=O)COc2c(C)cc(C)cc2C)cc1 | 54% (inactive) |
| CC(C)Oc1ccc(CNC(=O)Cn2c(=O)oc3ccccc32)cc1 | 77% (inactive) |
| O=C(CN1CCN(Cc2ccccc2Cl)C1=O)NCc1ccccc1Cl | 67% (inactive) |
| CC(CNC(=O)CCCn1c(=O)c2cccn2c2ccccc21)c1ccccc1 (stereo not drawn) | 47% (inactive) |

| Compound | survival |
| --- | --- |
| Cc1ccc(Cl)cc1NC(=O)c1cc(S(=O)(=O)N2CCCCCC2)cn1C | 71% (inactive) |
| Cc1ccc(Cl)cc1NC(=O)CCCn1c(=O)c2cccn2c2cccnc21 | 100% (inactive) |
| CCOc1cc(C2c3c(-c4ccc(Br)cc4)n[nH]c3C(=O)N2c2ccc(Cl)cc2)ccc1O (stereo not drawn) | 35% (active) |
| C/C(=N\N=C1/NC(=O)C(CC(=O)O)S1)c1ccc(C)o1 (stereo not drawn) | 101% (inactive) |
| COc1ccc2nc(NC(=O)c3cc(=O)c4cc(C)c(C)cc4o3)sc2c1 | 58% (inactive) |
| Cc1ccc(CNC(=O)c2cc(=O)c3cc(C)ccc3o2)cc1 | 42% (active) |
| CCc1ccc(S(=O)(=O)c2cn(C)c3cc(N4CCOCC4)c(F)cc3c2=O)cc1 | 90% (inactive) |
| CSc1ncc(C(=O)NCc2ccccc2F)c(-c2ccccc2)n1 | 112% (inactive) |
| O=C(Nc1ccc2nn(-c3ccc(Cl)cc3)nc2c1)c1cc2ccccc2o1 | 65% (inactive) |
| CCOc1ccc(CCNC(=O)CCCc2nnc3n(CCCOC)c(=O)c4sccc4n23)cc1 | 91% (inactive) |
| O=C(NC1CCCC1)C(c1ccsc1)N(C(=O)Cc1cccs1)c1ccccc1 (stereo not drawn) | 86% (inactive) |
| O=C(NCc1cccnc1)c1cn(C2CC2)c2cc(N3CCN(C(=O)c4cccc(Cl)c4)CC3)c(F)cc2c1=O | 1% (active) |
| Cn1c(NCc2cccc(Cl)c2)nc2ccccc21 | 104% (inactive) |
| CCOC(=O)c1[nH]c(C)c(CCC(=O)Nc2cc(Cl)c(OC)cc2OC)c1C | 122% (inactive) |
| Cc1ccc(NC(=O)c2ccco2)c(OCc2cc(=O)n3cc(C)sc3n2)c1 | 102% (inactive) |
| CCOc1ccccc1NC(=O)c1ccc2c(c1)CCCN2S(C)(=O)=O | 81% (inactive) |
| COc1ccc(NC(=O)CSC2=Nc3ccccc3C3=NC(CC(=O)NCc4ccc(F)cc4)C(=O)N23)cc1 (stereo not drawn) | 55% (inactive) |
| COc1ccc(OCC(O)Cn2c(C(C)C)nc3ccccc32)cc1 (stereo not drawn) | 88% (inactive) |
